TrxR1 substrate: rat thioredoxin reductase 1 substrate activity | Potency, µM (highest dose often 114 µM), for the others: at the top dose activity change, negative = substrate turnover | actives 0.01% (n = 390,000) | purified TrxR1 substrate turnover, NADPH consumption readout | AID 588456; further: potency means the concentration at half of the fitted maximal effect; on the % scale 0 is the no-effect control and ±100 the full control effect; nearly all actives have a fitted effect of over 50% in size
Target sequence (O89049 whole entry, looked up): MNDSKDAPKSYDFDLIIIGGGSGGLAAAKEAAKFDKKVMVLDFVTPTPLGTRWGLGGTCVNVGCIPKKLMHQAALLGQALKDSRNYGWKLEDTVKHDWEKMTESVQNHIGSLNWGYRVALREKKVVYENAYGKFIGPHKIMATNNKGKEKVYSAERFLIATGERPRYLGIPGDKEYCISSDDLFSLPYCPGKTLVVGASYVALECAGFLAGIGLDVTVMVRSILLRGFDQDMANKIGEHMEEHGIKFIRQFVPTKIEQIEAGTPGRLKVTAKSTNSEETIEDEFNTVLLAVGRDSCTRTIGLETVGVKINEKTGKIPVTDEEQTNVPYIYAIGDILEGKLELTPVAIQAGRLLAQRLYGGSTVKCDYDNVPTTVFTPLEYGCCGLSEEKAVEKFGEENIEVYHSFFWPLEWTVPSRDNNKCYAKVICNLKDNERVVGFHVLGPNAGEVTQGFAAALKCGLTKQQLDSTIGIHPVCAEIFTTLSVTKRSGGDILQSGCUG
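Rat TrxR1, dispensed at 90 nM, was prereduced with 400 uM NADPH (final) for 5 min at ~22 deg C, then incubated with compound 15 min before 400 uM selenite. A first-read NADPH fluorescence drop versus no-compound background flagged substrates.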
TrxR1 inh: blocks rat thioredoxin reductase 1; O89049; recombinant rTrxR1, NADPH fluorescence consumption, selenite substrate; Potency, µM (series often up to 114 µM), inactives show top-dose activity change, negative = inhibition, hits mostly inhibitors; actives 1% (n = 390,000); further: potency means the concentration at half of the fitted maximal effect; on the % scale 0 is the no-effect control and ±100 the full control effect; nearly all actives have a fitted effect of over 65% in size
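Rat TrxR1 (90 nM in the dispensed reagent) was pre-reduced with 400 uM NADPH for 5 min at room temperature, then incubated with compound for 15 min. After 400 uM selenite was added, NADPH fluorescence (Ex 340/Em 450 nm) was followed for 8 min.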
A-T KAP1 phos: candidate therapy for ataxia-telangiectasia | F2112 A-T fibroblasts, KAP-1 phosphorylation AlphaLISA; neocarzinostatin DNA damage 30 min before lysis | Potency, µM (highest dose often 57.5 µM), without a hit: top-dose activation, most hits filed as activators | actives 0.19% (n = 320,000) | AID 485349; further: potency means the concentration at half of the fitted maximal effect; % of control where 0% means no effect; nearly all actives have a fitted effect of over 45% in size
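hTERT-immortalized A-T patient fibroblasts (F2112), 500 cells/well in OPTI-MEM, 1% FBS, got compounds for 60 min, then NCS for 30 min at 37C. Lysates were then assayed for phospho-KAP-1 by AlphaLISA (anti-pKAP1 donor, anti-KAP1 acceptor beads), 6 hr at 25C.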
Pin1 inhibitor: blocks the human prolyl isomerase Pin1 | Pin1 FP peptide displacement, HiFluor488, 10 min | Q13526 | AID 504891 | actives 0.009% (n = 390,000) | Potency, µM (doses to about 115 µM), inactives show at the highest dose activity, negative = inhibition, most hits filed as inhibitors; active means well fitted inhibition curve with a large enough effect in the polarisation, with a control signal flat, not every such curve was filed as active; inconclusive means small, poorly fitted or top-dose-only effect, or effect the other way, or a change in a side signal; inactive means no such curve, though single readings can be large or run the other way; the % refers to the polarisation; further: potency means the concentration at half of the fitted maximal effect; on the % scale 0 is the no-effect control and ±100 the full control effect
Target sequence (Q13526 whole entry, looked up): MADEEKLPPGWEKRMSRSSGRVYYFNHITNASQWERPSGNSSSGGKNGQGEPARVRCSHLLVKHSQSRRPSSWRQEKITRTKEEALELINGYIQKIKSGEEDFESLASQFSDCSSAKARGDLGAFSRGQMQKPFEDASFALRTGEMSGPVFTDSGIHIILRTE
N370S GC mod: inhibitors or activators of N370S glucocerebrosidase for Gaucher disease | actives 0.092% (n = 330,000) | AID 2101 | Potency, µM (titrated, usually from 59.4 µM), without a hit: at the top dose activity change, negative = inhibition, most hits filed as inhibitors | N370S GC spleen homogenate, 4MU-glucoside fluorescence;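 further: potency means the concentration at half of the fitted maximal effect; 0% = full enzyme activity and -100% = no enzyme basal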
Akt phos inh: Akt phosphorylation inhibition; Neuro2A IGF-stimulated pAkt S473 HTRF, 20 min; stronger effect = lower value; activity change, % for hits at 50 µM; actives 0.32% (n = 360,000); AID 651550; in the data active means activity change below about -80%; inconclusive means mostly about -51% to -80%; further: on the % scale 0 is the no-effect control and ±100 the full control effect
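Single-point screen (50 µM final compound) in Neuro2A cells stimulated 20 min with 6 nM IGF at 37 deg C. After lysis, Ser473-phosphorylated Akt read by HTRF (ex 330 nm, em 615/665 nm) as the 665/615 ratio.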
Active calls of the source: *; i = inactive; ? = inconclusive; nt = not tested or not shown; ! = not confirmed by another sample; [ ] = dose if it differs, or a comment. In the library only some 1.4% were active in any assay of this set; here they are far more common. Unless noted, the call rests on the fitted dose curve; in most records, active means well fitted curve in the direction sought with a large enough effect; inconclusive means small, poorly fitted or top-dose-only effect, or another doubt; inactive means no such curve, though single readings can be large; an effect the other way counts as inactive or inconclusive.

SMILES	TrxR1 substrate	TrxR1 inh	A-T KAP1 phos	Pin1 inhibitor	N370S GC mod	Akt phos inh
COc1ccc(NC(=O)CCS(=O)(=O)c2nc(-c3cccs3)cc(C(F)(F)F)n2)cc1	13%[2.29 µM]	13µM*	nt	-2%	nt	nt
O=C(O)C(Cc1ccccc1)N1C(=O)/C(=C/C=C/c2ccco2)SC1=S (stereo not given)	-14%	20µM*	-12%	?	-8%	i
Cc1ccc(CNC(=O)C2c3ccccc3C(=O)N3CCc4ccccc4C23)o1 (stereo not given)	3%	1.8µM*	-2%	-2%	16%	-100%*
CCc1cccc(NC(=O)CCS(=O)(=O)c2cc3c4c(c2)CCN4C(=O)CC3)c1	-1%[57.1 µM]	10%[57.1 µM]	nt	-3%	nt	nt
O=C(/C=C/c1ccco1)NC(=S)Nc1cc(-c2nc3ccccc3s2)ccc1Cl	-9%	50µM*	-11%	22%	13%	i
CCN(CC)c1ccc(-c2nnc(SCC(=O)NCc3ccco3)n2C)cc1	-5%	8%	nt	nt	nt	nt
Cc1cc(=S)cc(C)n1CCO	0%	35µM*	-1%	-4%	8%	i
CNc1oc(-c2ccc(Cl)cc2)nc1C#N	190%	40µM*	10%	-5%	-11%	i
COC(=O)[C@H](C)NS(=O)(=O)C1CC1	-4%	-10%	nt	nt	nt	nt
CN(C)c1ccc(/C=C/c2ccnc3ccccc23)cc1O	-5%	-9%	nt	nt	nt	nt
O=C(Nc1ccccc1N1CCCCC1)c1ccc(-c2cccc(Cl)c2)o1	8%[57.1 µM]	12%[57.1 µM]	nt	-11%	7%	i
CCCn1c2c(c(=N)c3c1CCC3)CCC2	6%[57.1 µM]	2%[57.1 µM]	2.5µM*	5%	-1%	i
CCOC(=O)Nc1ccc2c(c1)N(C(=O)CCN1CCOCC1)c1ccccc1S2=O (stereo not given)	2%	32µM*	27%	2%	-20%	i
CCOc1cc(CN2CCCCC2)ccc1OC	-7%	-3%	-6%	-11%	-1%	i
CSc1cccc(NC(=O)/C=C/c2ccco2)c1	-9%[57.1 µM]	14µM*	1%	5%	-8%	i
CCc1[nH]nc2c1C(Cc1ccccc1)C(C#N)=C(N)O2 (stereo not given)	-2%	?	-3%	0%	0%	i
COc1ccc(C(=O)NCS(=O)(=O)c2ccc(C)cc2)cc1	3%	28µM*	2%	4%	7%	i
Cc1ccc(C)c(NC(=O)c2nc(S(C)(=O)=O)ncc2N(Cc2ccc(C(C)(C)C)cc2)Cc2ccco2)c1	2%	18%	nt	5%	nt	nt
C=CCC(Nc1ccccc1)C12C=CC(O1)C(C(=O)OC)=C2C(=O)OC (stereo not given)	-2%	7.9µM*	nt	-1%	1%	i
N#Cc1cccc(NS(=O)(=O)c2ccc3c(c2)CCC(=O)N3)c1	nt	nt	nt	-3%	nt	nt
O=[N+]([O-])C(=C1Nc2ccccc2N1)C(Cl)=C(Cl)Cl	-6%	11µM*	0%	75%	10%	i
CCOC(=O)C1C(=O)NC(N2CCN(Cc3ccccc3)CC2)=NC1c1ccco1 (stereo not given)	-16%	?	-3%	-5%	1%	i
O=S1(=O)N=C(Oc2ccc(-c3ccccc3)cc2)c2ccccc21	nt	nt	nt	3%	nt	nt
Cc1csc(NC(=O)/C=C/c2ccc(C)o2)n1	-2%	?	-8%	12%	-10%	i
Cc1cc2c(nc1C)CCCN2C[C@H](O)CN1CCCc2nc(-c3ccc(Br)cc3)ccc21	nt	nt	nt	nt	-5%[12.8 µM]	nt
SMILES	TrxR1 substrate	TrxR1 inh	A-T KAP1 phos	Pin1 inhibitor	N370S GC mod	Akt phos inh
O=C(O)c1ccccc1SC1CC(=O)N(c2cccc3ccccc23)C1=O (stereo not given)	15%	20µM*	0%	-2%	-4%	i
O=C(O)c1ccc(-c2nc3ccccc3s2)o1	51%	?	4.5µM*	-1%	12%	i
CCOC(=O)C1=C(COC(=O)c2cc([N+](=O)[O-])ccc2Cl)NC(=O)NC1C (stereo not given)	nt	nt	nt	nt	nt	i
COc1ccc(CNC(=O)CCS(=O)(=O)c2ccc(Br)cc2)cc1	-2%	-7%	-5%	-1%	1%	i
COc1ccc(C2CC(c3ccccc3)Oc3ccc(OC)cc32)cc1 (stereo not given)	-4%	37%[57.1 µM]	nt	3%	-1%	nt
COC(=O)NCC12CC3CC(C1)CC(CNC(=O)OC)(C3)C2	5%	35µM*	0%	-1%	-5%	i
CC(C)(C)c1cc(=O)n2c(C#N)c(C#N)nc2[nH]1	87%	-19%	1%	2%	-2%	-89%*
Cc1ccc2cc(CN(C(=O)c3ccco3)c3ccccc3C)c(=O)[nH]c2c1	16%[57.1 µM]	?	-11%	22%	?	-112%*
N#CCN1C(=O)C(=O)N(Cc2cccc(Cl)c2)C1=O	2%	19%	0.71µM*	-8%	4%	i
O=C1ON=C(c2ccccc2)/C1=C/c1ccccc1	11%	4.5µM*	-7%	4%	2%	i
Cc1ccccc1N/C(=C(/C(Cl)=C(Cl)Cl)[N+](=O)[O-])n1nnc2ccccc21	4%[57.1 µM]	10µM*	nt	3%	-5%	nt
O=S(=O)(c1ccc2c(c1)OCCO2)N1CCN(S(=O)(=O)c2ccc(Br)cc2F)CC1	nt	nt	nt	15%	nt	nt
COc1ccc2c(c1)C=C/C2=C/c1ccc(N(C)C)cc1	-12%	-16%	nt	nt	nt	nt
Cc1ccc(NC(=O)CCCN2C(=O)/C(=C/C=C/c3ccccc3)SC2=S)cc1	-16%	?	1%	31%	2%	i
CC(=O)N(Cc1cccnc1)c1nc2ccc(F)cc2s1	5%[57.1 µM]	19%[57.1 µM]	nt	-3%	nt	nt
Cc1ccc(/C=C/C(=O)N2CC(=O)Nc3ccccc32)o1	-10%	79µM*	10%	-4%	-2%	i
Cc1ccc(-n2nnnc2CCl)cc1	9%[57.1 µM]	14µM*	10%	-6%	7%	i
O=C(CSc1nnc(Cc2cccs2)n1Cc1ccco1)Nc1cccc(Cl)c1	6%	25µM*	5%	6%	7%	i
O=C(C[n+]1ccccc1Cl)c1ccc2c(c1)CCCC2	0%	-17%	nt	nt	nt	nt
CN(Cc1ccco1)S(=O)(=O)c1nnc(NC(=O)c2cccc(Cl)c2)s1	4%	25µM*!	6%	2%	-11%	i
Oc1ccc(Oc2ccc3c(C(F)(F)F)cc(C(F)(F)F)nc3n2)cc1	-1%	13%	-1%	1%	6%	-116%*
CCCN1CCN(c2cccc(Nc3nn4c(=O)c5ccccc5nc4s3)c2)CC1	nt	nt	nt	6%	nt	nt
Oc1cc2c(cc1C(c1ccc(Cl)c(Cl)c1)N1CCCC1)OCO2 (stereo not given)	3%[57.1 µM]	3.5µM*	1%	?	3%	i
CCOC(=O)c1ccc([N+](=O)[O-])c(CS(=O)(=O)c2ccc(Cl)cc2)c1	-4%	-3%	-23%	2%	2%	i
O=C(O)CNS(=O)(=O)c1ccc2c3c(cccc13)C(=O)N2	38%[57.1 µM]	21%[57.1 µM]	-10%	-14%	?	i

From PubChem BioAssay
